Assay results as given in PubChem BioAssay (NCI).
This is part of a sample that, as a whole, favours compounds with a hit. Of some 79,000 tested, about 15% had one in any assay. Rule as the data show it: active = growth inhibition above about 70%; inactive = the rest.

Experiments:
[1] = NCI Yeast Anticancer Drug Screen. Data for the rad50 strain (AID 155);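 also: 0% = growth of vehicle-only cultures of the same strain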; conditions: S. cerevisiae rad50 strain growth inhibition; at 50.0 µM; stronger effect = higher value
Procedure, shortened: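 Yeast carrying a defined DNA repair defect were exposed to test compounds, and growth was compared with vehicle-treated controls to give percent inhibition.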

[2] = NCI Yeast Anticancer Drug Screen. Data for the mec2-1 strain (AID 157); conditions: S. cerevisiae mec2-1 strain, at 50.0 µM, stronger effect = higher value
Procedure, shortened: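 Mutant yeast (mec2-1) grown with compound; growth inhibition relative to vehicle control reported.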

[3] = NCI Yeast Anticancer Drug Screen. Data for the sgs1 mgt1 strain (AID 161);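 also: 0% = growth of cultures given vehicle only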; conditions: S. cerevisiae sgs1 mgt1 strain, at 50.0 µM, stronger effect = higher value
Procedure, shortened: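 This yeast growth screen uses a strain with defined DNA-repair lesions; compound-treated growth is compared with vehicle-treated growth.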

[4] = NCI Yeast Anticancer Drug Screen. Data for the cln2 rad14 strain (AID 165);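 also: 0% = growth equal to vehicle treated cultures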; conditions: S. cerevisiae cln2 rad14 strain, at 50.0 µM, stronger effect = higher value
Procedure, shortened: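 Readout is yeast growth inhibition versus vehicle-treated controls, using a strain with cln2 and rad14 alterations exposed to compound.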

[5] = NCI Yeast Anticancer Drug Screen. Data for the bub3 strain (AID 167); conditions: S. cerevisiae bub3 mutant strain, at 50.0 µM, stronger effect = higher value
Procedure, shortened: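 Compounds were applied to a genetically altered yeast strain carrying a cell-cycle control defect. Growth inhibition was scored against vehicle-treated controls.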

[6] = NCI Yeast Anticancer Drug Screen. Data for the mlh1 rad18 strain (AID 175); conditions: S. cerevisiae mlh1 rad18 strain growth inhibition; at 50.0 µM; stronger effect = higher value
Procedure, shortened: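 Genetically defined yeast (DNA repair-deficient) exposed to compounds; growth inhibition determined relative to vehicle.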

Measured: growth inhibition

FC(F)(F)c1cc(-c2ccc(C3Nc4ccccc4-n4cccc43)o2)cc(C(F)(F)F)c1 (stereo unspecified)
inactive: [1] 11.7% | [2] -23.4% | [3] 24.2% | [4] 6.65% | [5] 25.4% | [6] 30.3%

CCc1ccc(OC(=O)CCl)cc1
inactive: [1] -19.4% | [2] 9.5% | [3] -21.6% | [4] -28.7% | [5] -3.4% | [6] -42.5%

Fc1ccccc1CSc1n[nH]c(=S)c2nc[nH]c12
inactive: [1] 4.05% | [2] 8.3% | [3] 17.8% | [4] -12.3% | [5] 0.3% | [6] 12%

COc1cccc(Oc2ccc(C)cc2)c1
inactive: [1] 17.2% | [2] -12.8% | [3] -18.6% | [4] -19.1% | [5] 8.95% | [6] -21.9%

CCN(CC)c1ccc(C(C#N)(c2ccc(N(CC)Cc3cccc(S(=O)(=O)O)c3)cc2)c2ccc(N(CC)Cc3cccc(S(=O)(=O)O)c3)cc2)cc1
inactive: [1] -1% | [2] 8.15% | [3] 4.55% | [4] -7.7% | [5] -7.45% | [6] 29.6%

[N-]=[N+]=NCC1OCC(O)C(OCc2ccccc2)C1OCc1ccccc1 (stereo unspecified)
inactive: [1] -8.6% | [2] -10.4% | [3] -3.75% | [4] -11.8% | [5] -10.4% | [6] 3.3%

C/C=C/C(=O)OCCCCCCCCCCCCCCCCCC
inactive: [1] 13.7% | [2] -23.8% | [3] 11.7% | [4] 8% | [5] 15.5% | [6] 21%

Nc1c2ccccc2nc2ccc3c(=O)cc(-c4ccccc4)oc3c12
inactive: [1] 20.6% | [2] 18.9% | [3] -12.1% | [4] 22.1% | [5] 11.1% | [6] -73%

N=c1sc2ccccc2n1CC(=O)O
inactive: [1] 2.2% | [2] -16.5% | [3] -13.3% | [4] -22.6% | [5] 3.85% | [6] -41.2%

O=C(NCCCl)c1ccc(F)cc1
inactive: [1] -21.2% | [2] -4.65% | [3] -12.4% | [4] 0.35% | [5] -6.95% | [6] -44.7%

CCCOC(=O)CC(=O)OCC
inactive: [1] 6% | [2] 17.2% | [3] -4.95% | [4] -11.8% | [5] -7.15% | [6] -17.4%

Cc1c(O)cc(O)c(C)c1C
inactive: [1] -0.3% | [2] -23.3% | [3] -8.6% | [4] -2% | [5] 9.8% | [6] -8.65%

C[Si](C)(C)CN=P(c1ccccc1)(c1ccccc1)c1ccccc1
inactive: [1] -29.6% | [2] -12.4% | [3] -19.2% | [4] 17.4% | [5] 3.7% | [6] -4.8%

COCCOC(=O)C(O)c1ccccc1 (stereo unspecified)
inactive: [1] 23.9% | [2] 13.9% | [3] 9.05% | [4] 9% | [5] 12.8% | [6] 10.4%

Cc1cc2cc(Cl)ccc2nc1C(=O)c1ccccc1
inactive: [1] -5.75% | [2] -24.4% | [3] -3.3% | [4] 17.7% | [5] -6.65% | [6] -18.7%

CCOc1ccccc1NC(=O)C(=O)CC(=O)c1sc(Nc2nnc(-c3ccc(Cl)c(Cl)c3)o2)nc1C
inactive: [1] 20.5% | [2] -11.6% | [3] 21.1% | [4] 21.4% | [5] 31.4% | [6] 17.8%

COc1cc2c(oc(=O)c3cc4cc([Si](C)(C)C)oc4c(OC)c32)c2cccc(O)c12
inactive: [1] -0.5% | [2] -27.4% | [3] -26.6% | [4] -23.2% | [5] 6.9% | [6] -8.25%

CCCC(=O)OCC1OC2OC(C)(C)OC2C2OC(C)(C)OC12 (stereo unspecified)
inactive: [1] -4.45% | [2] -2.55% | [3] 10.8% | [4] 8.55% | [5] 15.8% | [6] -6.25%

CCCCc1nc(C)oc1C(C)C
inactive: [1] -31.2% | [2] -15.8% | [3] -8.05% | [4] -5.45% | [5] -23.9% | [6] -8.2%

Nc1ccc2ccc(NS(=O)(=O)N3CCCCC3)cc2c1
inactive: [1] 31.8% | [2] 46.9% | [3] 43.1% | [4] 52.6% | [5] 18.5% | [6] 50.9%

COc1cccc(N=NN2CCCC2)c1
inactive: [1] 16.2% | [2] 14.2% | [3] 17.8% | [4] 20.1% | [5] 7.15% | [6] 23.4%

Cc1cc2nc3ccc(=[N+](C)C)cc-3sc2cc1N
inactive: [1] -24.2% | [2] -39.8% | [3] -20.6% | [4] -14.2% | [5] -25.8% | [6] -24.1%

C1=C[CH]([Sn]([CH]2C=Cc3ccccc32)([CH]2C=Cc3ccccc32)[CH]2C=Cc3ccccc32)c2ccccc21 (stereo unspecified)
inactive: [1] -14.2% | [2] -6.75% | [3] -1% | [4] -6.4% | [5] 1.2% | [6] -1.7%

C/C=C/C1OC(OC)(OC)C1(OC)OC (stereo unspecified)
inactive: [1] 38.8% | [2] 9.85% | [3] 18.9% | [4] 3.25% | [5] 11.3% | [6] 11.6%

CC(=O)c1cccc2cc(CC(=O)c3ccccc3)c(=O)oc12
inactive: [1] 12.2% | [2] 5.6% | [3] 6.4% | [4] -33.1% | [5] 11.1% | [6] 1.35%

COc1ccccc1OCC(O)CO (stereo unspecified)
inactive: [1] -8.3% | [2] -22.9% | [3] -14.8% | [4] 7.7% | [5] -10.9% | [6] 10.5%

CCCCCCCCCCN(CCCCCCCCCC)C(C)C(O)c1ccc2cc(Br)c3ccccc3c2c1 (stereo unspecified)
inactive: [1] -12.4% | [2] -13.2% | [3] -15.8% | [4] -16.9% | [5] -12.5% | [6] -14.3%

CC(=O)COc1ccccc1
inactive: [1] -2.7% | [2] -10.5% | [3] 7.75% | [4] 6.45% | [5] -6.85% | [6] 15.4%

COc1ccc(/C=C2\CCC(CNc3cc(C)on3)C2=O)cc1 (stereo unspecified)
inactive: [1] 21.5% | [2] -14.6% | [3] 17.1% | [4] 37.1% | [5] 29.1% | [6] -19.4%

N#C/C(=C\c1c(Cl)cccc1Cl)c1ccc([N+](=O)[O-])cc1
inactive: [1] 7.65% | [2] -0.2% | [3] 16% | [4] -4.45% | [5] 48.8% | [6] 5.1%

OCc1ccccc1F
inactive: [1] -42.4% | [2] -34% | [3] -20.6% | [4] -15.3% | [5] -15.1% | [6] -36.2%

COc1ccc(C(=Cc2cc(OC(C)=O)c3ccccc3c2OC(C)=O)c2ccc(OC)cc2)cc1
inactive: [1] 13.1% | [2] -8.8% | [3] -8% | [4] -15.9% | [5] 3.7% | [6] -0.5%

COC(=O)/C(=C\c1ccc(N(CCC#N)CCC#N)cc1)NC(=O)c1cc([N+](=O)[O-])ccc1Cl
inactive: [1] -0.55% | [2] -3.65% | [3] -16.1% | [4] 5.65% | [5] -21.6% | [6] -3.4%

COc1ccc(/C=C/C(=O)C(C)(C)CN2CCCCC2)cc1
inactive: [1] 39.9% | [2] 24.9% | [3] 20.5% | [4] 37.8% | [5] 36.5% | [6] 39.2%

CC(C)N(C(=S)/N=C1/SC(C)S(=O)(=O)N1C)C(C)C (stereo unspecified)
inactive: [1] -4.95% | [2] 13.6% | [3] -5.95% | [4] -4.5% | [5] -10.8% | [6] 5.45%

CC(=O)NCc1cc([N+](=O)[O-])ccc1O
inactive: [1] 11.6% | [2] 2.55% | [3] -0.8% | [4] -6.2% | [5] -3.55% | [6] 5.05%

CC(C)(O)CC(O)(C(F)(F)F)C(F)(F)F
inactive: [1] 14.3% | [2] -0.95% | [3] -3.25% | [4] -20.3% | [5] 3.35% | [6] 1.9%

CCCCc1c2c(nc3c1CCCC3=O)CCCC2
inactive: [1] 8.7% | [2] 8.45% | [3] 27.4% | [4] 15.8% | [5] 37.9% | [6] -0.8%

CC1OC2CC(O)C1(O)C1=C2C(O)=C(C(N)=O)C(=N)C1=O (stereo unspecified)
inactive: [1] 12.3% | [2] -15.6% | [3] 19.4% | [4] 6.8% | [5] 5.35% | [6] -21.4%

CC1=NC(C(N)=O)C(=O)N1 (stereo unspecified)
inactive: [1] -35% | [2] -23.4% | [3] -15.3% | [4] -30.4% | [5] -8.8% | [6] -0.65%

Oc1ccc(-c2ccc(O)cc2O)c(O)c1
inactive: [1] -1.45% | [2] -20.9% | [3] -1.85% | [4] 7.45% | [5] 0.35% | [6] 14.2%
